Sampled rows, rich in hits. Any-hit rate of the full collection: about 2.7%.
TRPM1 prom inh – reduces MITF-dependent TRPM1 promoter luciferase signal | SK-MEL-5 TRPM1 promoter luciferase, 24 h | inhibition, % at 12.5 µM | hit rate 0.83% among 330,000;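 active = mean inhibition across replicates of 60% or more, whatever share of single replicates reaches that level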
Shn3 inh set2 – Schnurri-3 reporter inhibition in Clone20 osteoblasts. AID 588674. Clone20 osteoblast Shn3 3'UTR firefly luciferase, 24 h. inhibition, % at 12.5 µM. hit rate 0.52% among 360,000;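 active = mean inhibition of at least 75% with every replicate also reaching 75%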
HIF-2a inh – inhibitors of HIF-2a; hit rate 0.72% among 360,000; inhibition, % at 18.8 µM; 786-0 RCC cells HIF-2a reporter, luciferase luminescence, overnight;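 active = inhibition of the luminescence signal of 40% or more relative to plate controls, in a single-dose primary screen at 18.75 µM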
CF NFkB inh – cystic fibrosis NF-kB activation inhibition; KKLEB NF-kB-GFP reporter, PAF-induced, GFP fluorescence overnight; inhibition, % at 5 µM; hit rate 0.86% among 360,000; AID 588850;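 active = at least 50% inhibition at 5 µM, scaled per plate between neutral and stimulator controls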;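 also: PAF is a Pseudomonas aeruginosa culture filtrate used as stimulus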
Peg3 promoter – Peg3 promoter activity inhibition | HeLa PEG-Prom luciferase reporter, luminescence, overnight | inhibition, % at 20 µM | hit rate 1.7% among 360,000 | AID 588405;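 active = inhibition of at least 50% at 20 µM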
KKLEB cytotox – counter-screen for CF NF-kB inhibitors: cytotoxicity; KKLEB CF airway cells viability, ATPlite luminescence, overnight; hits give low values; cells stimulated with P. aeruginosa culture filtrate; activity change (cytotoxicity), % at 5 µM; hit rate 0.36% among 360,000; AID 602141;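 active = corrected activity change at or below -50% at 5 µM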
Each line names hits and unclear results; the compound was inactive in the other large screens.

C#CCOCCOCCOCCNc1nc(N2CCN(C(=O)CCCCCCCCCCNC(=O)[C@H](CO)n3cc(CCCSC)nn3)CC2)nc(N2CCN(C(=O)CCCCCCCCCCNC(=O)[C@H](CCCN=C(N)N)n3cc(C[C@@H](C)CC)nn3)CC2)n1	TRPM1 prom inh 88.6
COc1cc(NS(=O)(=O)c2ccc(C)cc2)c2ncccc2c1	TRPM1 prom inh 74.4, Shn3 inh set2 94.9, Peg3 promoter 68.2
O=C(CCc1ccccc1)NC(=S)Nc1cccc(C(=O)O)c1	none
O=C(Nc1cccc(S(=O)(=O)NC2=NCCC2)c1)C1CC(=O)N(c2ccc3c(c2)OCCO3)C1 (configuration not stated)	Shn3 inh set2 87
COc1cccc(-c2nn(-c3ccccc3)cc2C(=O)n2nnc3ccccc32)c1	Peg3 promoter 50
CCc1cc(-c2n[nH]c(C)c2-c2ccccc2Cl)c(O)cc1OC	none
COC(=O)c1ccc(CNC(=O)c2sccc2-c2ccccc2)cc1	TRPM1 prom inh 79
Cc1ccc(S(=O)(=O)N2CCCC(C(=O)NCCc3ccc(S(N)(=O)=O)cc3)C2)cc1 (configuration not stated)	none
COc1ccc2oc(-c3ccc(NC(=O)c4ccc(N5CCOCC5)c([N+](=O)[O-])c4)cc3)nc2c1	CF NFkB inh 53.5, KKLEB cytotox -60.3
O=C(NC1CCN(C(=O)c2ccccc2Br)CC1)c1ccccc1	none
O=C1/C(=C\c2cccc([N+](=O)[O-])c2O)SC(=S)N1Cc1ccccc1	Peg3 promoter 56
COc1ccc(NC(=O)COC(=O)c2ccc(OCc3ccccc3Cl)c(OC)c2)c(OC)c1	CF NFkB inh 61, KKLEB cytotox -75
COc1cc(/C=C(/C(=O)O)c2ccc(-c3ccccc3)cc2)cc(OC)c1OC	none
Cc1nc2c(C)cccn2c(=O)c1NC(=O)c1cccc2ccccc12	none
CC(C)N(C(=O)[C@H]1C[C@H](CC(=O)NCCCN(C)C)C(=O)N2CCc3c([nH]c4ccc(Cl)cc34)[C@]12C)C(C)C	none
Clc1ccccc1-c1nc(N/N=C/c2cccnc2)c2ccccc2n1	none
COc1ccc(C(C(=O)NCC2CCCO2)N(C(=O)Cn2nnc3ccccc32)c2ccccc2C(C)=O)cc1OC (configuration not stated)	none
N#Cc1c(N)nc2c3c(sc(=N)c2c1N)NC(=O)CC3c1ccccc1 (configuration not stated)	none
COc1ccc(/C=C2\SC(=S)N(CCCC(=O)N3CCCCC3CCO)C2=O)cc1 (configuration not stated)	HIF-2a inh 83
O=C(c1cc(COc2cccc(C(F)(F)F)c2)on1)N1C[C@@H]2CCC[C@H]1C2	none
C=CC[C@H](CC(=O)N(CCO)Cc1ccccc1)C(=O)NC[C@H](OC(=O)[C@@H](CC=C)Cc1ccc(F)cc1)c1ccccc1	Shn3 inh set2 89, Peg3 promoter 60
COC(CNC(=O)C1CCCN1C(=O)OCc1ccccc1)OC (configuration not stated)	none
CCC1CCCCN1S(=O)(=O)c1ccc(C(=O)Nc2nnc(C3CC3)o2)cc1 (configuration not stated)	none
O=C(NCc1ccc(F)c(F)c1)c1cccc2c(-c3cccnc3)coc12	none (no result: TRPM1 prom inh)
O=c1c2ccccc2nc(-c2ccco2)n1Cc1ccccc1	none
CSC[C@H]1CN(c2ccc(Br)cc2)C(=O)[C@@H]1CC(=O)Nc1ccc(Br)cc1	none (no result: TRPM1 prom inh)
Cc1cc(C(=O)CCl)c(C)n1-c1cccc([N+](=O)[O-])c1	Peg3 promoter 105
CN(C)S(=O)(=O)c1cccc(NC(=S)N/N=C/c2cc(Br)ccc2O)c1	TRPM1 prom inh 67, Shn3 inh set2 91, Peg3 promoter 54
CCOC(=O)/C(=C\c1ccc(OC(F)F)cc1)C1=Nn2c(nnc2-c2ccc(Cl)cc2)SC1	TRPM1 prom inh 99, Shn3 inh set2 95, HIF-2a inh 97, CF NFkB inh 88, Peg3 promoter 103, KKLEB cytotox -90
CCCN(CCC)CCCNC(=O)c1cc2c(=O)[nH]c3ccccc3c2s1	none
CC(C)C(=O)N1CCN(c2ccc(NC(=O)c3ccc(Br)o3)cc2)CC1	none
C#CCOCCOCCOCCNc1nc(N2CCN(C(=O)CCCCCCCCCCNC(=O)[C@H]([C@@H](C)CC)n3cc(CCCCCN)nn3)CC2)nc(N2CCN(C(=O)CCCCCCCCCCNC(=O)[C@H](CO)n3cc(CCCCCN)nn3)CC2)n1	TRPM1 prom inh 81.6, Peg3 promoter 99.3
C=CC[C@@H](CC(=O)N(CCO)Cc1ccccc1)C(=O)N[C@H](COC(=O)[C@@H](CC=C)Cc1ccc(F)cc1)Cc1c[nH]c2ccccc12	Peg3 promoter 55
CC(C)(C)n1nnnc1C(c1cccnc1)N1CCN(c2cccc(C(F)(F)F)c2)CC1 (configuration not stated)	none
CCc1nc(Nc2ccc(OC)c(OC)c2)c2nnn(Cc3ccccc3Cl)c2n1	TRPM1 prom inh 71
COc1ccc(/C=C\C(=O)NCC(=O)N/N=C/c2ccc(O)cc2O)cc1	none (no result: Shn3 inh set2)
OC(c1ccccc1)C(O)C(c1ccccc1)N1CCCCC1 (configuration not stated)	Shn3 inh set2 92
Cc1ccccc1CN1CCN(Cc2ccc3cccc(F)c3n2)CC1CCO (configuration not stated)	none
CCN1CCN(Cc2ccc(NC(=O)c3ccc(C)c(NC(=O)c4nccnc4N)c3)cc2C(F)(F)F)CC1	CF NFkB inh 71, Peg3 promoter 81
O=Cc1nccc2ccccc12	none
Cc1c(CCC(=O)NCCCCCC(=O)O)c(=O)oc2c(C)c3oc4c(c3cc12)CCCC4	none
CC(=O)C1CCC2C3CCC4=CC(=O)CCC4(C)C3(Br)C(=O)CC12C (configuration not stated)	none
COC(=O)c1ccc(-n2c(C)cc(C(=O)CCl)c2C)cc1	TRPM1 prom inh 87, Peg3 promoter 82
C#CCOCCOCCOCCNc1nc(N2CCN(C(=O)CCCCCCCCCCNC(=O)[C@@H](CCSC)n3cc(CCO)nn3)CC2)nc(N2CCN(C(=O)CCCCCCCCCCNC(=O)[C@H](CCCN=C(N)N)n3cc(C[C@@H](C)CC)nn3)CC2)n1	TRPM1 prom inh 68.7
CC(=O)c1cccc(NC(=O)c2c(-c3c(F)cccc3Cl)noc2C)c1	none
CCn1c(=N)n(CC(=O)c2cccc([N+](=O)[O-])c2)c2ccccc21	none
Cc1ccc(CNc2nc(NCC3CC3)nc3ccsc23)c(C)c1	Peg3 promoter 76.6 (no result: TRPM1 prom inh)
CCCCC(=O)NC(c1ccc(C(C)C)cc1)c1ccc2cccnc2c1O (configuration not stated)	TRPM1 prom inh 69.8, Peg3 promoter 52.5
CN1/C(=C/c2cc[n+](C)c3ccccc23)C=Cc2ccccc21	TRPM1 prom inh 83
CC(C)(C)c1ccccc1NC(=O)Nc1nc(C(N)c2ccccc2)cs1 (configuration not stated)	none (no result: TRPM1 prom inh)
O=C(NCc1ccccc1)NC1(C(=O)Nc2ccc3c(c2)OCCO3)CCCCC1	TRPM1 prom inh 64.5
O=C(C=P(c1ccccc1)(c1ccccc1)c1ccccc1)c1ccccc1-c1ccccc1C(=O)C=P(c1ccccc1)(c1ccccc1)c1ccccc1	TRPM1 prom inh 82, HIF-2a inh 95, CF NFkB inh 91, Peg3 promoter 99, KKLEB cytotox -79
C=CCn1c(SCC(=O)Nc2sccc2C(N)=O)nc2sc(CC)cc2c1=O	Peg3 promoter 57
COc1cc(C(=O)N2CCC(NC(=O)C(Cc3ccccc3)NC(C)=O)CC2)cc(OC)c1OC (configuration not stated)	Peg3 promoter 57.8
CCCCNC(=O)C1(C)CCCCN1C(=O)c1csnn1 (configuration not stated)	none (no result: TRPM1 prom inh)
N#CNC(=Nc1ccccc1)SCc1ccc(C(=O)O)cc1	none
O=C1c2cccc3c([N+](=O)[O-])ccc(c23)C(=O)N1O	none
